Compounds with a hit are over-represented: about 3.2% of the library has one in this group of screens.
TMEM16A act: mouse TMEM16A channel activation, primary screen | HEK293 TMEM16A/YFP-H148Q/I152L, iodide quench fluorescence; hits give low values | Q8BHY3 | B-score at 10 µM | hit rate 0.3% among 340,000;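 active = fluorescence-ratio B-score plate-corrected deviation score at least 3 library SD below zero, with starting fluorescence score within 5 deviations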;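 also: channel opened by trigger with iodide after compound preincubation; score built on the fluorescence ratio of max minus min over baseline; more negative score means more quench and so TMEM16A activation or potentiation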
CHT inh: inhibitors of human choline transporter CHT. B-score at 10 µM. hit rate 0.86% among 310,000. CHT-expressing cells, membrane potential dye, choline response; hits give low values. Q9GZV3;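 active = B-score over 3 SD under the library average, and starting fluorescence ratio not unusually high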;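 also: choline stimulus applied at its EC90 after an EC20 pre-addition; B-score computed on integrated fluorescence ratio after choline addition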
PHOSPHO1 inh: blocks human PHOSPHO1 phosphatase activity; Q8TCT1; hit rate 1.1% among 290,000; recombinant PHOSPHO1, absorbance phosphatase assay; inhibition, % at 13.3 µM; in the data active = inhibition above about 60%
ANO1 block: blocks the mouse calcium-activated chloride channel TMEM16A | HEK293 TMEM16A/YFP iodide influx fluorescence, ionomycin | Q8BHY3 | normalized B-score (activity score, 25-100; higher = stronger inhibition) at 10 µM | hit rate 1.2% among 310,000;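 active = ratio plate-corrected score three or more library SD toward inhibition, starting fluorescence score within five deviations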;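 also: score derived from kinetic fluorescence span divided by baseline fluorescence per well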
CHT allo act: allosteric activators of human choline transporter CHT. Q9GZV3. CHT-expressing cells, membrane potential dye, choline EC20; hits give high values; LV-AA mutant CHT in HEK293 cells. B-score at 10 µM. hit rate 0.49% among 310,000. AID 488977;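 active = initial fluorescence not abnormally high and integrated response B-score, plate-corrected, over 3 SD above library mean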
HDAC3 inhib: human HDAC3 inhibition; O15379; hit rate 0.15% among 320,000; inhibition, % at 8.3 µM; recombinant HDAC3, fluorogenic peptide/trypsin coupled, fluorescence; in the data active = inhibition above about 26%, passing the limit was not always enough
Target sequence (O15379 whole entry, looked up): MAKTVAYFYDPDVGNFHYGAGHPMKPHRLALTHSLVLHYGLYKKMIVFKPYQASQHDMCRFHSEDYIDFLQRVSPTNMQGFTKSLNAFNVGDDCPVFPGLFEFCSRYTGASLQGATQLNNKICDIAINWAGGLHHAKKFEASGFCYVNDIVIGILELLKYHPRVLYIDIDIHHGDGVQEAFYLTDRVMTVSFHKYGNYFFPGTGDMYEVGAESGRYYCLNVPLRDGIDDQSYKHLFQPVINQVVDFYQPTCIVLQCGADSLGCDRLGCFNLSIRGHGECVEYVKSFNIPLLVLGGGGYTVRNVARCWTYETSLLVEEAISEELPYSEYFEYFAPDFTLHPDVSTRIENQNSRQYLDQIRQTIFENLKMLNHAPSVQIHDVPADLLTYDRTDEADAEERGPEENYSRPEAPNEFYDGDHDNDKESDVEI
CHT block conf: confirmation of human choline transporter CHT inhibitors. shares compounds with CHT inh. CHT-expressing cells, choline membrane potential dye; LV-to-AA substituted CHT, HEK293 cells. CHT activity remaining % of control (hits give low values), % at 10 µM. hit rate 70% among 2,400;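 active = choline transporter activity left, mean of duplicates at 10 µM, below buffer-only control mean minus 3 SD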;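 also: depolarization triggered by choline at its EC90 following an EC20 pre-addition; 0% = hemicholinium-3 full block and 100% = buffer-only control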
HEK293 MPD ctr: activity in parental HEK293 cells lacking CHT | hit rate 4% among 2,400 | shares compounds with CHT inh | membrane potential dye, choline response; active = decrease or increase beyond buffer ±3SD | membrane potential ratio readout (active if shifted either direction beyond buffer ±3SD; no single direction) at 10 µM | AID 493222;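 also: parental cells lack the transporter so any hit is non-specific; ratio is peak minus trough fluorescence over baseline after EC90 choline challenge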
Numbers without * were called inactive; i = inactive; ? = inconclusive; · = no result given.

SMILES	TMEM16A act	CHT inh	PHOSPHO1 inh	ANO1 block	CHT allo act	HDAC3 inhib	CHT block conf	HEK293 MPD ctr
Cc1ccccc1NS(=O)(=O)c1ccc(NS(=O)(=O)c2cccs2)cc1	i	i	26	i	i	4	·	·
COc1ccc(C(=O)N/N=C/c2ccccc2OC(=O)c2ccccc2)cc1	i	i	-112	i	i	20	·	·
CC(=O)C1=C(c2ccccc2)NC(=O)NC1c1ccccc1OCC(=O)Nc1ccccc1 (centres undefined)	i	i	0	i	i	-1	·	·
Cc1ccc(N2CC(C(=O)N3CCc4ccccc4C3)CC2=O)cc1 (centres undefined)	i	i	26	i	i	7	·	·
O=C(C1Cc2ccccc2CN1S(=O)(=O)c1ccc(F)cc1)N1CCCCC1 (centres undefined)	i	-6.3*	-7	i	i	1	3.1%*	i
CC1(C)CC(=O)C=C(Nc2cccc(Cl)c2Cl)C1	i	-5*	·	i	i	2	63%*	i
COc1ccc(C(=O)NCc2ccon2)cc1OC1CCN(C(C)C)CC1	i	-7.3*	40	i	i	1	34%*	i
Cc1ccc(C)c(S(=O)(=O)N2CCN(C(=O)Cn3cnc4c3c(=O)n(C)c(=O)n4C)CC2)c1	i	i	33	i	i	1	·	·
Cc1ccnc(SCc2cc(=O)c(OC(=O)c3ccco3)co2)n1	i	-5.8*	2	i	i	8	61%*	i
O=[N+]([O-])c1cccc(S(=O)(=O)Nc2ccc(Cc3ccncc3)cc2)c1	i	-6.1*	22	i	i	6	59%*	i
O=C(C1CCCN(c2ncnc3c2nc2n3CCCCC2)C1)N1CCN(c2ccc(F)cc2)CC1 (centres undefined)	i	-8*	43	i	i	?	37%*	i
O=C(Nc1ccc2c(c1)OCO2)c1cccc2c1C(=O)N(C1CCCCC1)C2	i	i	37	i	i	?	·	·
O=C1C(=O)N(CCN2CCOCC2)C(c2cccnc2)/C1=C(/O)c1ccc(Cl)cc1 (centres undefined)	i	-9.5*	32	i	i	5	i	i
Cn1ccnc1SCC(=O)N1CCN(S(=O)(=O)c2ccccc2)CC1	i	-5*	13	i	i	1	i	i
CC(=O)c1ccc(N2CCN(C(=O)C3CCCN(c4ncnc5c4nc4n5CCCCC4)C3)CC2)cc1 (centres undefined)	i	-5.9*	38	i	i	2	32%*	i
CC(C)(C)CC(C)(C)NC(=S)Nc1ccc2nc(-c3ccccn3)c(-c3ccccn3)nc2c1	i	-8.4*	96*	i	i	17	45%*	i
O=C(Nc1ccc[n+](CC(=O)c2cccc3ccccc23)c1)c1ccccc1	i	i	7	i	i	1	·	·
C=Cn1cc[n+](CC(=O)c2ccc(Br)cc2)c1	i	-6.8*	39	i	i	2	30%*	i
COC(c1ccccc1)c1nnc(CCC(=O)N2CCCCCCC2)o1 (centres undefined)	i	i	-5	i	i	-2	·	·
Cc1ccnc(SCc2cc(=O)c(OC(=O)c3cccs3)co2)n1	i	i	-38	i	i	6	·	·
O=[N+]([O-])c1cc(-c2ncccn2)c([N+](=O)[O-])s1	i	-6.3*	2	i	i	4	48%*	i
COC(=O)CCC(=O)OC1(C)C(=O)C=C2C=C(C3CC3)N(CC3CC3)C=C2C1=O (centres undefined)	i	i	31	i	i	0	·	·
Cc1ccc(Cl)cc1N1CCN(C(=O)Cc2c(C(=O)O)[nH]c3ccc(Cl)cc23)CC1	i	-7.6*	-1	i	i	8	55%*	i
CCCN(C(=O)/C=C/c1ccco1)c1c(N)n(Cc2ccccc2)c(=O)[nH]c1=O	i	i	-1	i	i	6	·	·
COc1ccc(CNC(=O)CN(C(=O)Cn2nnc(-c3ccccc3F)n2)c2ccc(C)cc2)cc1	i	-5.2*	8	i	i	2	i	i
SMILES	TMEM16A act	CHT inh	PHOSPHO1 inh	ANO1 block	CHT allo act	HDAC3 inhib	CHT block conf	HEK293 MPD ctr
CCCn1c2ccccc2c2cnn(CC(=O)NCCCN3CCCC(C)C3)c(=O)c21 (centres undefined)	i	-6.6*	42	i	i	-6	26%*	i
CCC(C)NCCOCCOc1ccccc1-c1ccccc1 (centres undefined)	i	-5.8*	23	i	i	-3	48%*	-15*
CNc1nc(-c2ccc3c(c2)CCN3C(=O)c2cccc(F)c2)cs1	i	-5.2*	20	i	i	-1	i	i
CCOC(=O)N1CCN(c2ccc([N+](=O)[O-])cc2F)CC1C (centres undefined)	i	i	-12	i	i	9	·	·
C=CCn1c(SCc2ccccc2C#N)nnc1-c1ccccc1O	i	-6.3*	4	i	i	-3	i	i
CC(C)(C)Nc1nc(Cl)nc(N(C#N)CN2C(=O)c3ccccc3S2(=O)=O)n1	i	-5.6*	-6	i	i	15	57%*	i
COc1cccc2sc(N(CCN(C)C)C(=O)c3ccc4c(c3)CCCC4)nc12	i	-10*	28	i	i	·	18%*	i
CC(C)OC(=O)CN1CCN(C2c3ccccc3-c3ccccc32)CC1	i	-5.6*	-27	i	i	6	70%*	i
O=C(NCCCn1ccnc1)c1cn(-c2ccccc2)nc1-c1ccc(F)cc1	i	-6.9*	-21	i	i	5	36%*	i
COc1ccccc1C(=O)COC(=O)C(CCSC)NC(=O)COc1ccccc1 (centres undefined)	i	i	·	i	i	3	·	·

From PubChem BioAssay
